# High-throughput results (PubChem BioAssay)
# BoNT F protease: BoNT F light chain protease inhibition. Multiplex microsphere protease cleavage assay, flow cytometry. 0.22% of 360,000 active. inhibition, % at 10 µM; in the data active = inhibition above about 35%, passing the limit was not always enough; inconclusive = no clear call, values can overlap the other calls; also: plate controls were buffer without enzyme for full effect and enzyme alone for no effect
# BoNT A protease: BoNT A light chain protease inhibition; multiplex microsphere protease substrate cleavage, flow cytometry; inhibition, % at 10 µM; 0.17% of 360,000 active; AID 588499; also: plate controls were buffer without enzyme for full effect and enzyme alone for no effect
# Autofluor counter: flagged as autofluorescent in microsphere protease counterscreen. 3.1% of 360,000 active. compound autofluorescence counterscreen, microsphere flow cytometry; hits give high values. fluorescence intensity (concentration not given with the values); in the data active = fluorescence intensity above about 16000; inconclusive = no clear call, values can overlap the other calls
# Anthrax LF prot: inhibitors of Bacillus anthracis lethal factor protease; multiplex microsphere protease cleavage assay, LF; inhibition, % at 10 µM; 0.12% of 360,000 active; also: plate controls were buffer without enzyme for full effect and enzyme alone for no effect
# Target sequence (P15917 whole entry, looked up): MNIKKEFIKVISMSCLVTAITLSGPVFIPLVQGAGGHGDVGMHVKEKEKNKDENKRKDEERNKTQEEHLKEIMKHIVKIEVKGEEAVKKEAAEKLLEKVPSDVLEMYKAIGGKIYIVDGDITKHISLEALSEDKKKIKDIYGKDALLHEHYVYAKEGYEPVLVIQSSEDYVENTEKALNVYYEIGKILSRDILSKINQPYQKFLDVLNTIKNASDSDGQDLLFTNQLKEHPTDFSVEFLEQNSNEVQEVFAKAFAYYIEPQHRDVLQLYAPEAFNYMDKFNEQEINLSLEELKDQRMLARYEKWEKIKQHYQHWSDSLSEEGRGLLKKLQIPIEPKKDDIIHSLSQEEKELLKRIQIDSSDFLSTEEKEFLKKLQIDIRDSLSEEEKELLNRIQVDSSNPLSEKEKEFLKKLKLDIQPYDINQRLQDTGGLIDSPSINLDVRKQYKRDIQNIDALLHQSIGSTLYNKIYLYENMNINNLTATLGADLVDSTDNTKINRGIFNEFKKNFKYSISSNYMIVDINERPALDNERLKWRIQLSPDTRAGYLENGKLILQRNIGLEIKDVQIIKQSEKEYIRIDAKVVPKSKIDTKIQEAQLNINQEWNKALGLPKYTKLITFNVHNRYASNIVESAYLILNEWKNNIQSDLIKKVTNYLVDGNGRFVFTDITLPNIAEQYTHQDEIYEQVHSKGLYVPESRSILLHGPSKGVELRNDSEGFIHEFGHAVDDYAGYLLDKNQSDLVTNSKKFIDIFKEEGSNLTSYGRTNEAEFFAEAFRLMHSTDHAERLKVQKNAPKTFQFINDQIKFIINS
# * marks the source's active call; other numbers are inactive results; ? = inconclusive. Only some compounds are listed: those with a hit (about 3.5% of all), similar ones and a draw of the others. Rule as the data show it, unless noted: active = inhibition above about 30%; inconclusive = no clear call, values can overlap the other calls; inactive = below that.
SMILES,BoNT F protease,BoNT A protease,Autofluor counter,Anthrax LF prot
COC(=O)C(C)Sc1nnc(-c2ccncc2)o1 (stereo not drawn),-1.8,?,21757*,-5.2
O=c1[nH]cnc2c1C(c1ccccc1[N+](=O)[O-])c1c(nc[nH]c1=O)O2,2.6,2.7,20743*,-1.8
Cc1cc(C(=O)N2CCN(Cc3ccc4c(c3)OCO4)CC2)on1,-5.6,-0.3,5346,-0.6
COC(=O)[C@]1(Cc2ccccc2)N[C@H](c2ccc(-c3ccc(F)cc3)cc2)[C@@H]2C(=O)N(C)C(=O)[C@@H]21,7.9,0.8,7898,8.1
CCOC(=O)C(NC(=O)CC(C)C)(Nc1cc(C)on1)C(F)(F)F (stereo not drawn),-1.0,-1.5,22923*,-2.4
CCC(Oc1cc(Cl)ccc1Cl)C(=O)NN1C(=O)C2C3CCC(C3=C(C)C)C2C1=O (stereo not drawn),35.4*,1.0,4726,-0.3
Cc1ccc(-c2cc(C(=O)NCc3ccco3)no2)cc1,-15.4,?,8560,-7.9
CC(=O)c1cccc(NC(=O)c2onc(C)c2Cl)c1,0.1,0.2,5061,1.9
Cc1ccc(N2C(N)=C(C#N)C(c3cccs3)C3=C2CC(C)(C)CC3=O)cc1 (stereo not drawn),-1.2,?,23727*,-1.8
Cc1cc(C)n(C(=O)COc2ccc(Cl)cc2Cl)n1,23.4,3.6,5427,3.2
O=C(/C=C/c1ccco1)Nc1sc2c(c1C(=O)O)CCC2,-4.4,-1.4,16426*,-4.0
Cn1c(=O)c2[nH]c(NN=Cc3cccc(Br)c3)nc2n(C)c1=O,-10.7,-0.6,2860,-4.4
CC(C)Oc1ccc(NC(=O)CCC(=O)O)cc1,-0.5,-1.4,16641*,-1.2
OC1(c2cccc(C(F)(F)F)c2)CCNCC1,-4.3,0.0,20667*,-4.9
O=C(Nc1ccc2c(c1)C(=O)OC2)c1ccccc1Cl,-0.3,-3.0,3976,5.0
O=C(Nc1ccc(Cl)cc1)c1csc(-c2ccncc2)n1,1.7,-0.6,3893,-0.6
Nc1ccccc1-c1nc2ccccc2[nH]1,3.3,1.3,22286*,-3.4
COc1ccc(C(=O)N2CCOC2CNC(=O)C(=O)NCCc2ccccc2OC)cc1 (stereo not drawn),-6.1,0.0,6085,0.4
Cn1cnnc1SCC(=O)Nc1ccc2nc(SCc3ccccc3Cl)sc2c1,-14.5,?,25037*,-6.0
Cc1ccc(S(=O)(=O)CNC(=S)c2cccc(Cl)c2)cc1,-3.1,-0.4,2536,-2.3
COC(=O)C1=CN(Cc2ccccc2)C=C(C(=O)OC)C1c1cc(F)ccc1F,-27.0,-1.6,3793,-8.8
COc1ccc(C(=O)N2CCCCCC2)cc1S(=O)(=O)N1CCOCC1,3.8,-0.2,5463,0.3
Cc1cc(C(=O)N2CCN(Cc3ccc4c(c3)OCO4)CC2)cs1,-6.4,-4.6,25075*,-1.8
COc1ccccc1-n1c(SCC(N)=O)nnc1-c1ccccc1,-8.3,-1.2,3413,-2.8
CC(=O)Nc1ccc(-c2cc(NC(C)=O)n(-c3ccccc3)n2)cc1,1.1,0.2,5314,-0.4
SMILES,BoNT F protease,BoNT A protease,Autofluor counter,Anthrax LF prot
CC(=O)Nc1ccc(S(=O)(=O)Oc2ccc(N3C(=O)C4CCCCC4C3=O)cc2)cc1 (stereo not drawn),-1.1,?,19304*,-6.2
c1ccc2c(c1)NC1(CCCCC1)n1c-2nc2ccccc21,-5.8,1.5,7594,-2.2
O=C(Nc1nncs1)C1CC(=O)N(CCc2ccc(F)cc2)C1 (stereo not drawn),3.3,-0.6,5219,2.3
O=C(NCc1ccccn1)c1cc2cc(Br)ccc2oc1=O,-10.5,-6.0,25730*,-1.9
CC(=O)c1cccc(OCc2cc(C(=O)NCCC3=CCCCC3)no2)c1,-2.8,-1.5,5606,-1.1
Cc1ccc(-n2nc3c(c2NC(=O)c2c(-c4ccccc4Cl)noc2C)CS(=O)(=O)C3)c(C)c1,-3.2,?,23658*,-1.7
Cc1cc(S(=O)(=O)NCC(C)C)ccc1OCC(=O)N1CCOCC1,?,1.6,3940,6.2
O=C1CCN(C(=O)Nc2cccc(Cl)c2)N1,-1.5,-1.0,22772*,-2.9
COc1cc(OC)cc(C(=O)NC(=S)NCc2ccco2)c1,-2.6,?,16948*,-5.9
COc1ccccc1N1CCN(C(=O)c2cc(-c3ccc(C)cc3)on2)CC1,6.9,0.2,6118,6.2
COC(=O)c1ccccc1NC(=O)COC(=O)CSCC(=O)N1CCOCC1,-4.6,-1.5,23481*,-4.3
COc1ccccc1NC(=O)CSc1nnc(Cc2cccn2C)n1CCc1ccccc1,-7.4,-3.5,24958*,-2.7
Cc1nc2ccc(NS(=O)(=O)c3ccc(C)c(C)c3)cc2s1,-22.6,-0.6,3345,-1.2
COc1ccc(/C=C(/C(=O)Nc2ccccc2C(=O)NC(C)C)c2ccccc2)cc1,-7.3,-2.4,17014*,-0.9
C=CCn1c(N)c(C(=O)N2CCOCC2)sc1=S,5.4,?,19777*,-1.6
CCOC(=O)c1sc(NS(=O)(=O)c2ccccc2)nc1C,2.7,-0.5,8457,-1.7
CC1(C)Cc2nc3sc4c(=O)n(CC(=O)NCc5ccco5)cnc4c3cc2CO1,11.6,?,19965*,-3.5
Cc1onc(-c2ccccc2)c1C(=O)Nc1sc2c(c1C(N)=O)CCC2,-13.8,1.1,8435,-8.1
COc1ccccc1NC(=O)C(C)Sc1nnc2ccccn12 (stereo not drawn),-4.5,-1.9,8155,-2.4
COc1ccc2[nH]c3c(=O)n(CCCCC(=O)N4CCC(C(N)=O)CC4)c(=S)[nH]c3c2c1,1.0,?,20373*,2.5
FC(F)(F)c1cc(C(F)(F)F)c2ccc(Oc3ccccc3)nc2n1,-1.5,1.0,15838,-0.3
CCCc1nnc(NC(=O)Cn2c(=O)oc3cc(Br)ccc32)s1,4.5,2.1,21386*,-1.1
COC(=O)c1cc(NC(=O)Cc2ccccc2[N+](=O)[O-])cc(C(=O)OC)c1,3.4,3.6,18194*,-3.8
Cc1cccc(C)c1NC(=O)CN(C)C(=O)C1CC1C (stereo not drawn),4.4,-0.5,4039,6.8
N#Cc1c(Cl)nc2c(c1C#N)CCCC2,-2.8,-0.3,4549,-3.8
SMILES,BoNT F protease,BoNT A protease,Autofluor counter,Anthrax LF prot
CCOc1ccccc1NC(=O)CSc1nnc(-c2ccco2)n1Cc1ccco1,2.5,2.5,21394*,-12.0
CCOC(=O)CSc1nnc(CNC(=O)c2ccc(OC)cc2OC)n1C,0.8,?,16030,1.2
COc1ccc(S(=O)(=O)N(CC(=O)NCc2ccncc2)c2cc(C)cc(C)c2)cc1OC,9.8,0.9,3660,9.8
CC1=C(C(=O)Nc2cccnc2)C(c2ccncc2)n2nnnc2N1 (stereo not drawn),-1.5,?,19936*,1.8
CC(=O)c1ccc(S(=O)(=O)N2CCC(NC(=O)Nc3cccc(F)c3)CC2)cc1,-3.9,0.1,4077,2.6
O=C(NNc1ccccn1)C(=O)NNS(=O)(=O)c1ccc(Cl)cc1,-0.5,-1.3,23954*,0.1
CCCCCCn1c2c(c(=N)c3c1CCC3)CCC2,1.6,?,22477*,-0.6
CCN(CC)S(=O)(=O)c1ccc(C(=O)O)cc1,-4.9,0.7,5715,-1.4
O=C(Nc1nc(-c2ccc3c(c2)OCCO3)cs1)c1ccco1,-4.6,-0.3,6117,-0.3
